PubChem BioAssay (NCATS)
Results filed as inconclusive are left out. Values without a mark were called inactive. Calls of active or inactive are those of the source. The call rests on the fitted dose curve; in most records, active means well fitted inhibition curve with a large enough effect; inconclusive means small, poorly fitted or top-dose-only effect; inactive means no such curve, though single readings can be large or run the other way.

Test: qHTS to identify inhibitors of the type 1 interferon - major histocompatibility complex class I in skeletal muscle: primary screen against the NCATS Mechanism Interrogation Plate v5.0 (MIPE) Libary (AID 1347411); further: nearly all actives have a fitted effect of over 65% in size;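 on activity change, negative = inhibition: plate controls were vehicle for no effect and reference inhibitor for full effect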
Settings: iHSKM cells + IFN-b, HiBiT-tagged MHC-I luminescence, 24 h; series mostly up to 45.8 µM; activity change, negative = inhibition: at the top concentration
Source text: Assay Submitter (PI): Travis B. Kinder Ph.D. & James Inglese Ph.D.
Assay Development and Screening Technology Laboratory (ADST)
National Center for Advancing Translational Sciences (NCATS), Rockville, MD
National Institute of Health (NIH), Bethesda, Maryland
Idiopathic inflammatory myopathies, collectively referred to as myositis, are a group of rare autoimmune diseases characterized by skeletal muscle inflammation, weakness, and usually accompanied by systemic pathologies of the skin, lungs, or vasculature. Current immunosuppressive therapies and glucocorticoids are often not curative and are accompanied by harsh side effects, especially in children with juvenile myositis. We initiated a drug repurposing and development program to identify more targeted, less toxic therapeutics to treat myositis. Although its cause is not known, muscle from a subset of patients have an abundance of the inflammatory type 1 interferon (IFN) and a down-stream product major histocompatibility complex class I (MHC class I), which are both thought to contribute to damage and weakness. We conducted quantitative high throughput screening on 6,576 compounds (4,679 unique) through a series of cell-based assays to identify those that inhibit the IFN-stimulated expression of MHC class I in muscle precursor cells (myoblasts). The compound identification and evaluation strategy utilized a primary screen with reporter-tagged MHC class I in genome-engineered myoblasts, ATP content counter screen for viability, HLA-ABC immunofluorescence secondary screen, and HLA-B RT-qPCR tertiary screen.
The primary screen utilized CRISPR/Cas9 genome-engineering of immortalized human myoblasts, C25cl48, where a pro-luminescent reporter HiBit was fused to the C-terminus of endogenous MHC class I allele HLA-B*08:01 (HLA-B HiBit myoblasts). HiBit is an 11 amino acid fragment of NanoLuc luminescent reporter (Promega Corporation), and when complexed to the larger LgBit fragment, the reconstituted enzyme produces light in the presence of furimazine substrate (Schwinn et al., 2018). Briefly, HLA-B HiBit myoblasts were plated into 1536-well plates, treated with 4.0 ng/ml human IFN-beta and 2,480 compounds from the NCATS Mechanism Interrogation Plate v5.0 (MIPE5.0) in an 11-point, 1:3 titration with a high final concentration of 46 uM. After 24 hrs of treatment, cells were assayed by Nano-Glo HiBiT Lytic Detection System (Promega) and luminescence measured by a ViewLux 1430 Ultra HTS (Perkin Elmer).
Schwinn MK, Machleidt T, Zimmerman K, Eggers CT, Dixon AS, Hurst R, Hall MP, Encell LP, Binkowski BF, Wood K V. 2018. CRISPR-Mediated Tagging of Endogenous Proteins with a Luminescent Peptide. ACS Chem Biol 13:467-474. doi:10.1021/acschembio.7b00549
PROTOCOL TABLE (as described by Inglese et al., 2007)
SEQUENCE No. (e.g., 1, 2, 3, etc.); […] (e.g., Cells, Incubation, Reagent, etc.); VALUE; DESCRIPTION
1a; Cells; 5 uL; Use a Multidrop Combi (Thermo Scientific) to seed 300 cells/well into 24 Greiner 1536 well white/solid bottom, high base, TC plates in 5 ul/well of iHSKM growth medium (GM) without dexamethasone into columns 1+2. Add metal lids with gas-exchange holes
1b; Cells; 5 uL; Use a Multidrop Combi (Thermo Scientific) to seed 300 cells/well into 24 Greiner 1536 well white/solid bottom, high base, TC plates in 5 ul/well of iHSKM GM without dexamethasone + 4 ng/ml IFN-b into columns 3 - 48. Add metal lids with gas-exchange holes
2; Incubate; 1 hr; Incubate at 37 C, 5% CO2, 95% RH
3; Compounds; 23 nl; Use Pin Tool (Wako) to transfer DMSO control, ruxolitinib IFN-b inhibitor control [High Concentration = 80 uM final, 16-pt, 1:2 in duplicate], and library compounds in DMSO
4; Incubate; 24 hrs; Incubate at 37 C, 5% CO2, 95% RH
5; Dispense; 2.5 ul; Use BioRAPTR FRD (Beckman Coulter) to add HiBit lytic reagent
6; Incubate; 10 min; Incubate in the dark at ambient temperature for lysis
7; Detector; 5 sec; Measure luminescence with ViewLux 1430 Ultra HTS (Perkin Elmer). […]
Potency means the concentration at half of the fitted maximal effect.

SMILES | Potency | activity change, negative = inhibition
COc1cc2c3c(n(CCCNCCO)c(=O)c2cc1OC)-c1cc2c(cc1C3=O)OCO2 | 5.87 µM (active) | –
COc1ccc([C@@H](O)[C@@H](C)Oc2ccc([C@H]3O[C@H](c4ccc(O[C@H](C)[C@H](O)c5ccc(OC)c(OC)c5)c(OC)c4)[C@H](C)[C@H]3C)cc2OC)cc1OC | – | -36.8%
COc1nc(OCc2cccc(-c3ccccc3)c2C)ccc1CNCCNC(C)=O | 16.5 µM (active) | –
CC(=O)N1CCN(c2ccc(NC(=O)Cc3cnc(-c4ccnc(F)c4)c(C)c3)nc2)CC1 | – | -13.3%
O=C(NO)c1cnc(N2C[C@H]3C[C@@H]2CN3c2cc(C(F)(F)F)ccn2)nc1 | 4.66 µM (active) | –
COc1cccc(-c2c(C)n(Cc3c(F)cccc3C(F)(F)F)c(=O)n(C[C@H](NCCCC(=O)O)c3ccccc3)c2=O)c1F | inactive | –
O=C(Nc1cccc(C(F)(F)F)c1)c1cccc2cc(Oc3cc(CO)ncn3)ccc12 | – | -11.2%
CC(C)(O)CS(=O)(=O)Nc1ccc2c(c1)CCN(C(=O)COc1cccnc1)C2 | – | 1.51%
Cc1cc2cc(Oc3ccnc(Nc4cccc(CS(=O)(=O)NCCN(C)C)c4)n3)ccc2[nH]1 | 13.1 µM (active) | –
CC(=O)c1ccc2c(c1)c1cc(C(C)=O)ccc1n2CCNC(C)C | 1.47 µM (active) | –
CN(C)c1cc(NC(=O)CNC(C)(C)C)c(O)c2c1C[C@H]1C[C@H]3[C@H](N(C)C)C(=O)C(C(N)=O)=C(O)[C@]3(O)C(=O)C1=C2O | – | -16.2%
Nc1nc(N)c2nc(-c3cccc(Cl)c3)c(N)nc2n1 | – | 4.98%
CO[C@H]1/C=C/O[C@@]2(C)Oc3c(C)c(O)c4c(O)c(c(/C=N\N5CCN(C6CCCC6)CC5)c(O)c4c3C2=O)NC(=O)/C(C)=C\C=C\[C@H](C)[C@H](O)[C@@H](C)[C@@H](O)[C@@H](C)[C@H](OC(C)=O)[C@@H]1C | 18.6 µM (active) | –
[2H]c1nc(C)nc([2H])c1-c1cc(NC[C@@H](C)c2cccc3c(C(=O)NC)ccnc23)ncn1 | – | -0.0332%
N#Cc1ccc(N(Cc2ccc(Br)cc2)n2cnnc2)cc1 | – | -8.27%
C[C@@H](Oc1ccc2[nH]nc(/C=C/c3cnn(CCO)c3)c2c1)c1c(Cl)cncc1Cl | 0.93 µM (active) | –
Cc1cc(C)c2c(c1)[C@@H](N(Cc1cc(C(F)(F)F)cc(C(F)(F)F)c1)c1nnn(C)n1)CCCN2CC1CCC(C(=O)O)CC1 (stereo not given in full) | – | -12.8%
CN(C)C/C=C/C(=O)Nc1cc2c(Nc3ccc(F)c(Cl)c3)ncnc2cc1O[C@H]1CCOC1 | 16.5 µM (active) | –
C[C@H]1CNCCCN1S(=O)(=O)c1cccc2cncc(F)c12 | – | 5.46% [at 15.5 µM]
Nc1n[n+]([O-])c2ccccc2[n+]1[O-] | – | -24.7%

SMILES | Potency | activity change, negative = inhibition
C=CCNc1c(O)cc2c(O)c1C[C@@H](C)C[C@H](OC)[C@H](O)[C@@H](C)/C=C(/C)[C@H](OC(N)=O)[C@@H](OC)/C=C\C=C(\C)C(=O)N2 | 0.0523 µM (active) | –
CC[C@@]1(O)C(=O)OCc2c1cc1n(c2=O)Cc2c-1nc1cc(F)c(C)c3c1c2[C@@H](N)CC3 | 0.165 µM (active) | –
CCOc1cc(/C=C2/C(=O)N(c3ccccc3)N=C2C)cc(Cl)c1OCC(=O)OC | – | -7.33%
O=C(/C=C/c1ccc2ccc(C(F)(F)F)cc2n1)c1ccncc1 | 5.23 µM (active) | –
N[C@@H]1CN(c2c(F)cc3c(=O)c(C(=O)O)cn([C@@H]4C[C@@H]4F)c3c2Cl)CC12CC2 | – | -2.2%
C[C@H](CCC(=O)O)[C@H]1CC[C@H]2[C@@H]3[C@@H](O)C[C@@H]4C[C@H](O)CC[C@]4(C)[C@H]3CC[C@]12C | – | -9.14%
O=c1c(-c2ccc(O)cc2)coc2c([C@@H]3O[C@H](CO)[C@@H](O)[C@H](O)[C@H]3O)c(O)ccc12 | – | 1.5%
O=C(Nc1ccc(OC(F)(F)Cl)cc1)c1cnc(N2CC[C@@H](O)C2)c(-c2ccn[nH]2)c1 | – | -15.1%
NS(=O)(=O)c1ccc(S(=O)(=O)Nc2cccc3c(Cl)c[nH]c23)cc1 | – | -9.78%
CN1C[C@@H]2c3ccccc3Oc3ccc(Cl)cc3[C@H]2C1 | – | -8.03%
NS(=O)(=O)c1ccc(NC(=S)N2CCN(C/C=C/c3ccccc3)CC2)cc1 | – | -10%
CC1(C)OC2=C(C(=O)c3ccccc3C2=O)[C@H](NCc2ccccc2)[C@@H]1O | 9.3 µM (active) | –
O=C([O-])C[O-].[Pt+2] | – | -13.5%
Cc1c(-c2ccc(-c3ccccc3F)cc2)nc2ccc(F)cc2c1C(=O)O | – | -12.5%
CCN(CC)C(=O)Cc1csc(NS(=O)(=O)c2cccc(Cl)c2C)n1 | – | -23.5%
C[C@@H]1Cc2c([nH]c3ccccc23)[C@@H](c2c(F)cc(/C=C/C(=O)O)cc2F)N1CC(C)(C)F | – | -21.8%
CCOC(=N)c1nc2ccc3ncnc(Nc4cc(F)c(F)cc4Cl)c3c2s1 | – | -36.3%
COc1ccc2c(c1)C(c1ccc(F)cc1)=C(CN1CCCC1)CO2 | – | -22.5%
OC[C@H]1O[C@@H](S[C@@H]2O[C@H](CO)[C@H](O)[C@H](n3cc(-c4cccc(F)c4)nn3)[C@H]2O)[C@H](O)[C@@H](n2cc(-c3cccc(F)c3)nn2)[C@H]1O | – | 14.3%
COc1ccc(S(=O)(=O)N[C@@H](CNc2nc(C)nc(N3CCC(c4ccc5c(n4)NCCC5)CC3)c2C)C(=O)O)cc1 | – | -21.8%
